A short description of test [1]: NCI Yeast Anticancer Drug Screen. Data for the rad50 strain (AID 155).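 Note: 0% = growth of vehicle-only cultures of the same strain.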 The settings on record: S. cerevisiae rad50 strain growth inhibition, stronger effect = higher value. The essentials:
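Readout: growth inhibition relative to vehicle-treated cultures. Compound exposure was carried out in a genetically defined yeast strain deficient in DNA damage repair.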

Test [2] in a line: NCI Yeast Anticancer Drug Screen. Data for the mec2-1 strain (AID 157). Conditions: S. cerevisiae mec2-1 strain, stronger effect = higher value. In outline:
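Each compound was tested on mec2-1 yeast, a strain altered in DNA damage repair or cell cycle control. Growth inhibition is reported relative to vehicle.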

Test [3] can be described thus: NCI Yeast Anticancer Drug Screen. Data for the sgs1 mgt1 strain (AID 161).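 Note: 0% = growth of cultures given vehicle only.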 Conditions: S. cerevisiae sgs1 mgt1 strain, stronger effect = higher value. The essentials: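 Mutant yeast exposed to compound; growth scored against vehicle-only wells.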
Test [4] is described as follows: NCI Yeast Anticancer Drug Screen. Data for the cln2 rad14 strain (AID 165).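 Note: 0% = growth equal to vehicle treated cultures.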 Conditions: S. cerevisiae cln2 rad14 strain, stronger effect = higher value. In outline:
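Test compounds were added to cln2 rad14 yeast cultures; inhibition of growth was then determined by comparison with vehicle treatment.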

A short description of test [5]: NCI Yeast Anticancer Drug Screen. Data for the bub3 strain (AID 167). Conditions: S. cerevisiae bub3 mutant strain, stronger effect = higher value. In outline:
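Readout: yeast growth inhibition, expressed relative to vehicle-only wells. The test organism is a mutant strain from a panel with lesions in DNA repair or checkpoint genes.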

The nature of test [6]: NCI Yeast Anticancer Drug Screen. Data for the mlh1 rad18 strain (AID 175). Conditions: S. cerevisiae mlh1 rad18 strain growth inhibition, stronger effect = higher value. In outline: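 Inhibition values reflect reduced growth of mutant yeast versus vehicle-treated controls following compound exposure; the mutations affect DNA damage repair.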
Where [7] appears, read: at 5.0 µM (retest, dose inferred, filed as 0.5).
Setting [8] is: at 50.0 µM (retest, dose inferred, filed as 5.0).

The panel holds about 79,000 compounds, 15% with a hit somewhere; the sample as a whole holds those more often. A number with no mark means an inactive call. The source made the active and inactive calls. Cut-off read from the data, not from the text of the source: active = growth inhibition above about 70%; inactive = the rest.

Regarding `O=C1CN=C(c2ccccc2)N(c2ccccc2)N1`, the growth inhibition in test [1] (setting [7]) was -1%; in test [1] (setting [8]) it was 96% (active); in test [1] (at 50.0 µM), 94% (active); in test [2] (setting [7]), -6%; in test [2] (setting [8]), 97% (active); in test [2] (at 50.0 µM), 96.5% (active). In addition, the growth inhibition in test [3] (setting [7]) is -15%; in test [3] (setting [8]), 96% (active); in test [3] (at 50.0 µM) it was 94.5% (active); in test [4] (setting [7]), 2%; in test [4] (setting [8]) it was 93% (active); in test [4] (at 50.0 µM) it was 85% (active). The growth inhibition was 8% in test [5] (setting [7]); 97% (active) in test [5] (setting [8]); 94.7% (active) in test [5] (at 50.0 µM); -1% in test [6] (setting [7]); 94% (active) in test [6] (setting [8]); 94.4% (active) in test [6] (at 50.0 µM).

Regarding `CNC(=O)OCc1c(COC(=O)NC)c(-c2ccc(Cl)c(Cl)c2)n2c1Cc1ccccc1C2`, the growth inhibition is -18% in test [1] (setting [7]); 97% (active) in test [1] (setting [8]); 88.7% (active) in test [1] (at 50.0 µM); -21% in test [2] (setting [7]); 98% (active) in test [2] (setting [8]); 92.2% (active) in test [2] (at 50.0 µM). In addition, the growth inhibition in test [3] (setting [7]) was -6%; in test [3] (setting [8]), 85% (active); in test [3] (at 50.0 µM), 88.8% (active); in test [4] (setting [7]), 8%; in test [4] (setting [8]) it was 63%; in test [4] (at 50.0 µM), 90.8% (active). Besides, the growth inhibition in test [5] (setting [7]) was -23%; in test [5] (setting [8]) it was 97% (active); in test [5] (at 50.0 µM), 88.1% (active); in test [6] (setting [7]), -11%; in test [6] (setting [8]), 97% (active); in test [6] (at 50.0 µM), 87% (active).

As for `O=C1CCC(Cc2ccc(Br)cc2)C(=O)N1` (configuration not stated), the growth inhibition in test [1] (setting [7]) is -4%; in test [1] (setting [8]) it was 7%; in test [1] (at 50.0 µM) it was -11.7%; in test [2] (setting [7]), -4%; in test [2] (setting [8]), 1%; in test [2] (at 50.0 µM) it was 7.2%. Further, the growth inhibition was 19% in test [3] (setting [7]); 96% (active) in test [3] (setting [8]); 93.7% (active) in test [3] (at 50.0 µM); -3% in test [4] (setting [7]); 3% in test [4] (setting [8]); -77.2% in test [4] (at 50.0 µM). Further, the growth inhibition is -6% in test [5] (setting [7]); -1% in test [5] (setting [8]); -54% in test [5] (at 50.0 µM); -6% in test [6] (setting [7]); 5% in test [6] (setting [8]); -2.1% in test [6] (at 50.0 µM).

With `Nc1c(C(=O)Nc2ccccc2)[n+]([O-])c2ccccc2[n+]1[O-]`, the growth inhibition in test [1] (setting [7]) was -2%; in test [1] (setting [8]) it was 73% (active); in test [1] (at 50.0 µM), 98.2% (active); in test [2] (setting [7]), -3%; in test [2] (setting [8]), 60%; in test [2] (at 50.0 µM), 97.7% (active). Also, the growth inhibition in test [3] (setting [7]) is 1%; in test [3] (setting [8]), 88% (active); in test [3] (at 50.0 µM) it was 98% (active); in test [4] (setting [7]) it was -8%; in test [4] (setting [8]), 78% (active); in test [4] (at 50.0 µM), 97.2% (active). In addition, the growth inhibition in test [5] (setting [7]) is -4%; in test [5] (setting [8]), 90% (active); in test [5] (at 50.0 µM) it was 98.7% (active); in test [6] (setting [7]) it was -4%; in test [6] (setting [8]), 91% (active); in test [6] (at 50.0 µM), 98.2% (active).

As to `CC(C)(C)[Si](C)(C)OCC1OC(n2cnc3c(NC(=O)c4ccccc4)ncnc32)CC1O` (configuration not stated), the growth inhibition in test [1] (setting [7]) was 2%; in test [1] (setting [8]) it was 4%; in test [1] (at 50.0 µM) it was 10%; in test [2] (setting [7]), -2%; in test [2] (setting [8]), 4%; in test [2] (at 50.0 µM), -28.8%. Moreover, the growth inhibition was -1% in test [3] (setting [7]); 6% in test [3] (setting [8]); 3.25% in test [3] (at 50.0 µM); -1% in test [4] (setting [7]); 2% in test [4] (setting [8]); 77.6% (active) in test [4] (at 50.0 µM). Besides, the growth inhibition in test [5] (setting [7]) is -2%; in test [5] (setting [8]) it was -4%; in test [5] (at 50.0 µM), 10.5%; in test [6] (setting [7]), -2%; in test [6] (setting [8]), 4%; in test [6] (at 50.0 µM) it was 32.5%.

For the compound `Cc1ccc2c(c1)C1(SC(C)C(=O)N1c1ccc(Cl)cc1)C(=O)N2CN1CCOCC1` (configuration not stated), the growth inhibition in test [1] (setting [7]) was 5%; in test [1] (setting [8]) it was 98% (active); in test [1] (at 50.0 µM) it was 18.6%; in test [2] (setting [7]), -4%; in test [2] (setting [8]) it was 97% (active); in test [2] (at 50.0 µM), 5.5%. The growth inhibition in test [3] (setting [7]) is -3%; in test [3] (setting [8]), 95% (active); in test [3] (at 50.0 µM), 0.4%; in test [4] (setting [7]), -4%; in test [4] (setting [8]), 92% (active); in test [4] (at 50.0 µM), -17.3%. Also, the growth inhibition in test [5] (setting [7]) was 11%; in test [5] (setting [8]), 97% (active); in test [5] (at 50.0 µM), 16%; in test [6] (setting [7]), 11%; in test [6] (setting [8]) it was 98% (active); in test [6] (at 50.0 µM), 29.9%.

With `COC(=O)C1(C)CCCC2(C)C3CCC4CC3(C=C4CO)CCC12` (configuration not stated), the growth inhibition in test [1] (setting [7]) is 32%; in test [1] (setting [8]) it was 96% (active); in test [1] (at 50.0 µM), 53%; in test [2] (setting [7]), 24%; in test [2] (setting [8]), 98% (active); in test [2] (at 50.0 µM), 43.1%. The growth inhibition in test [3] (setting [7]) is 35%; in test [3] (setting [8]), 99% (active); in test [3] (at 50.0 µM), 86.5% (active); in test [4] (setting [7]), 36%; in test [4] (setting [8]), 91% (active); in test [4] (at 50.0 µM), 73.5% (active). Also, the growth inhibition is 24% in test [5] (setting [7]); 98% (active) in test [5] (setting [8]); 80.7% (active) in test [5] (at 50.0 µM); 41% in test [6] (setting [7]); 98% (active) in test [6] (setting [8]); 50.4% in test [6] (at 50.0 µM).

Consider `CCCCN(CCCC)CC(O)c1cc(-c2ccc(Cl)cc2)nc2cc(C)ccc12` (configuration not stated), for which the growth inhibition in test [1] (setting [7]) was -5%; in test [1] (setting [8]), 97% (active); in test [1] (at 50.0 µM), 99.2% (active); in test [2] (setting [7]), 17%; in test [2] (setting [8]) it was 98% (active); in test [2] (at 50.0 µM), 99.2% (active). Further, the growth inhibition was 11% in test [3] (setting [7]); 99% (active) in test [3] (setting [8]); 99.6% (active) in test [3] (at 50.0 µM); 5% in test [4] (setting [7]); 97% (active) in test [4] (setting [8]); 96.2% (active) in test [4] (at 50.0 µM). In addition, the growth inhibition is 6% in test [5] (setting [7]); 97% (active) in test [5] (setting [8]); 98.9% (active) in test [5] (at 50.0 µM); 33% in test [6] (setting [7]); 98% (active) in test [6] (setting [8]); 99.1% (active) in test [6] (at 50.0 µM).

Take `Cc1cc(O)n(Cc2ccccc2)c(=O)c1`: the growth inhibition in test [1] (setting [7]) was -151%; in test [1] (setting [8]), 34%; in test [1] (at 50.0 µM), 48.5%; in test [2] (setting [7]), -51%; in test [2] (setting [8]), -36%; in test [2] (at 50.0 µM), 9.75%. The growth inhibition in test [3] (setting [7]) was -67%; in test [3] (setting [8]), 33%; in test [3] (at 50.0 µM), 34.6%; in test [4] (setting [7]), -60%; in test [4] (setting [8]) it was -45%; in test [4] (at 50.0 µM), -4.75%. The growth inhibition was -70% in test [5] (setting [7]); 4% in test [5] (setting [8]); 47.9% in test [5] (at 50.0 µM); -123% in test [6] (setting [7]); 7% in test [6] (setting [8]); 67.1% in test [6] (at 50.0 µM).
